Source: PubChem BioAssay (several laboratories)
Shown are actives, neighbours in structure and some others; about 6.2% of the full set was active somewhere.
GRIN3A LBD mod: modulates the human NR3A ligand-binding domain; AID 1259313; Tm shift relative to glycine control, % at 25 µM; hit rate 2.5% among 340,000; NR3A LBD differential scanning fluorimetry, Tm shift; 0% = protein alone, 100% = glycine-bound protein;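 active = melting temperature shift of at least 10% of the positive control shift, at one fixed dose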
AI-2 QS mod: modulates the Vibrio harveyi AI-2 quorum sensing system. hit rate 0.4% among 300,000. activity change, % at 7.5 µM. AID 2094. Vibrio harveyi JMH597 AI-2 luminescence/OD600 ratio, 9 h; hits give low values; strain lacks LuxN and CqsS sensors; 0 = neutral-control median; in the data active = activity change below about -75%, passing the limit was not always enough;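 note: luminescence divided by OD600 gain over 9 h not by final OD600 alone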
Mot1-301 SUMO: inhibitors of SUMOylation pathway: yeast Mot1-301 growth rescue. S. cerevisiae Mot1-301 growth rescue, ATP luminescence, 38.5C; percent above DMSO median, 100 means doubled. growth rescue, % at 18.8 µM. hit rate 1% among 320,000;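 active = every valid replicate shows activation above 250% relative to neutral control wells; inactive = the rest, any valid replicate at or below 250%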;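 note: OY570 slx delta 5 strain wells were the positive control but not used for scaling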
AHR act: activates the human aryl hydrocarbon receptor; AID 2796; AHR-responsive luciferase reporter cells, luminescence; activation, % at 5 µM; P35869; hit rate 2.5% among 320,000; in the data active = activation above about 47%;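 note: 0% = vehicle wells and 100% = reference agonist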
H9c2 protect: myocardial damage modulation in H9c2 cells; hit rate 0.63% among 360,000; H9c2 cardiomyocytes, H2O2 injury protection, ATPLite, 2 h; protection from H2O2 cell death, % at 20 µM;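 active = compounds giving at least 50% protection of heart cells from peroxide-induced death in the single-dose screen, raw or plate-pattern-corrected value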;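 note: 0% = DMSO wells with peroxide and 100% = DMSO wells without peroxide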
NTR1 agonist: NTR1 (human) agonism | activation, % at 20 µM | hit rate 0.17% among 330,000 | AID 493036 | NTR1-U2OS beta-arrestin-GFP spot imaging, agonist mode | P30989;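 active = activation at or above 40% of the spot to cytoplasm intensity ratio, with at least 20 cells analyzed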;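 note: 0% = DMSO without peptide and 100% = 100 nM NTR1 peptide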
Target sequence (P30989 whole entry, looked up): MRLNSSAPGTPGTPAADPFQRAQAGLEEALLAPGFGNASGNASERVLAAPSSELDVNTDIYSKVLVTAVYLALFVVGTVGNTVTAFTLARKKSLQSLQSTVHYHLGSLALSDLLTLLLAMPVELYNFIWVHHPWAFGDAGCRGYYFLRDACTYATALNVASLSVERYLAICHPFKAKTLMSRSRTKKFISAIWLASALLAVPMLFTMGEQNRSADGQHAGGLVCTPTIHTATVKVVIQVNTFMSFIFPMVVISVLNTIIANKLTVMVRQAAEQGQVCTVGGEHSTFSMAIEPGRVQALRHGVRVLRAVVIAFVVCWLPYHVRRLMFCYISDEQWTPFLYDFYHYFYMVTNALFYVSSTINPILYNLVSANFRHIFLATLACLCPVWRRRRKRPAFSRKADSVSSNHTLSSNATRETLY
* marks the source's active call; other numbers are inactive results; . = no result shown.

SMILES | GRIN3A LBD mod | AI-2 QS mod | Mot1-301 SUMO | AHR act | H9c2 protect | NTR1 agonist
CCN(CC)S(=O)(=O)c1ccc(O)c(NC(=O)c2cc(-c3cc(OC)c(OC)c(OC)c3)nc3ccccc23)c1 | 17.0* | 25.0 | 88.0 | 2.3 | -3.0 | 26.0
Cc1cccc(N2CN(S(=O)(=O)c3cccc([N+](=O)[O-])c3)c3nc4ccccc4nc32)c1 | 0.4 | . | -12.5 | 5.0 | -5.1 | -1.4
COCCn1c(SCC(=O)Nc2ccc(F)cc2)nc2c([nH]c3ccccc32)c1=O | 3.9 | 34.7 | -2.6 | 13.7 | 1.9 | 0.6
O=C(OCc1nnc(-c2ccccc2)o1)c1ccc([N+](=O)[O-])s1 | 0.3 | . | -22.3 | 5.4 | 52.1* | 2.1
NC(=NCCc1ccccc1)NS(=O)(=O)c1ccccc1F | 1.0 | 10.3 | -35.7 | 0.3 | -2.6 | 0.6
N#Cc1ccccc1NC(=O)CC1CCCCC1 | -2.8 | 0.3 | 13.1 | 1.2 | -3.0 | 0.4
Cc1ccc(C)c(S(=O)(=O)N2CCCCC2CCNC(=O)C(=O)NCc2ccco2)c1 (stereo not given) | 3.0 | -10.6 | 11.3 | 2.8 | -2.3 | -0.8
O=C(CCCSc1ccccc1)Nc1nc(-c2ccccn2)cs1 | -5.7 | 30.3 | 4.3 | 5.3 | 64.4* | 2.4
CCOC(=O)c1c(C)[nH]c(C)c1S(=O)(=O)N(C)CC(=O)Nc1ccccc1F | -1.9 | 18.2 | 1.4 | 4.4 | -2.3 | 0.2
O=C(Nc1ccc(S(=O)(=O)NC2=NCCCCC2)cc1)c1cccc(S(=O)(=O)N2CCOCC2)c1 | 1.1 | . | 14.2 | -0.5 | 5.1 | 0.2
CCn1c(=NC(=O)c2cccc(N3C(=O)CCC3=O)c2)sc2c(OC)ccc(OC)c21 | -6.2 | 14.8 | -5.9 | 13.9 | 26.1 | 1.5
CCOC(=O)NC1Cc2ccccc2C1Sc1ccccn1 (stereo not given) | -0.5 | -1.3 | 446.5 | 9.9 | -3.3 | 0.0
Cc1cc(NC(=O)c2ccc3c(c2)OCCO3)ccc1NC(=O)c1cc2ccccc2o1 | 14.7* | 8.6 | -29.4 | -7.9 | 30.2 | 11.5
CC(=O)c1ccc(NC(=O)NC2CC(=O)N(c3ccc4c(c3)OCCO4)C2)cc1 (stereo not given) | 14.1* | 8.6 | 7.7 | -1.3 | 4.7 | -1.6
COC(=O)C1=C(C(=O)OC)[C@]2([C@H]3CC=CCN[C@@H](Cc4ccccc4)C(=O)N3Cc3ccccc3)C=C[C@H]1O2 | -3.1 | . | . | . | -6.0 | .
CCOc1cc(-c2cc(-c3ccc(N)cc3)nc(N)c2C#N)ccc1O | -10.9 | 21.3 | -15.9 | 27.1 | 116.2* | 8.9
COc1ccc(OCc2nnc(SCC(=O)Nc3cccc(C(C)=O)c3)o2)cc1 | 0.5 | . | 2.2 | -0.6 | 1.2 | -0.7
Cc1ccc(C)c(OCC(O)CN2CCCCC2C)c1 (stereo not given) | 8.7 | 12.2 | 5.0 | 48.0* | -11.1 | -0.5
COC(=O)C1=C(C)Nc2nnnn2C1c1ccccc1Cl (stereo not given) | 4.4 | 14.9 | 338.9* | -0.2 | -1.3 | 0.6
O=C(N/N=C/C=C\c1ccccc1[N+](=O)[O-])c1cc(-c2ccccc2)nc2ccccc12 | 10.5* | -9.0 | -11.3 | 4.3 | 30.6 | -0.4
CCc1nc2ccc(C(=O)Nc3cc(-c4ccccc4)ccc3OC)cn2c1N(C)C(=O)c1cccc(OC)c1 | . | . | . | . | 9.9 | .
COc1ccc(Nc2nc3ccccc3nc2NS(=O)(=O)c2ccc(NC(C)=O)cc2)cc1 | 11.7* | 32.3 | -5.9 | -3.8 | -8.1 | 1.3
COc1ccc(NC(=O)N(C)[C@H]2C[C@H]3c4[nH]c5ccc(-c6ccc7c(c6)OCO7)cc5c4CCN3C[C@H]2[C@H](C)O)cc1 | . | . | . | . | 54.3* | .
Cc1cccc(-n2nc(C(=O)c3ccco3)cc(-c3nc4ccccc4[nH]3)c2=N)c1 | -6.6 | 15.6 | -18.2 | 27.9 | -11.5 | 10.2
Nc1nc(=O)n(C2CC(O)C(CO)O2)cc1F (stereo not given) | 0.3 | . | . | . | -2.6 | .
SMILES | GRIN3A LBD mod | AI-2 QS mod | Mot1-301 SUMO | AHR act | H9c2 protect | NTR1 agonist
COc1ccc(NC(=O)c2ccc(NC(=O)CN3CCN(c4ccccc4O)CC3)cc2)cc1 | . | . | . | . | -2.0 | .
COc1ccc(NC(=O)CN(C)C(=O)c2cc(-c3cccs3)nn2-c2ccccc2)cc1 | -3.1 | -0.7 | -9.5 | 3.9 | 30.8 | 0.4
Nc1nc(-c2ccccc2)ns1 | 12.6* | . | . | . | -0.3 | .
O=S(=O)(c1cccc(F)c1)N1CCN(c2nc(-c3cccnc3)nc3ccccc23)CC1 | -1.0 | . | 3.8 | -3.4 | 59.1* | 5.4
O=C(Cc1ccc(Br)cc1)N/N=C/c1ccc(-c2cccc(C(=O)O)c2)o1 | -0.4 | 15.9 | -8.2 | 12.4 | -4.7 | 1.2
CCOC(=O)c1c(C)nsc1NCc1ccccc1 | -1.6 | -13.9 | -27.7 | -1.5 | -1.9 | -0.4
Cc1nnc(SCC(=O)c2c(N)n(C3CC3)c(=O)[nH]c2=O)n1-c1ccccc1 | 8.7 | . | 10.3 | 1.9 | 2.8 | -1.9
CCc1nc2ccc(C(=O)Nc3cccc(NS(C)(=O)=O)c3)cn2c1N(C)CCN1CCOCC1 | . | . | . | . | 2.5 | .
Cc1nc(NC(=O)CSc2nnnn2Cc2ccccc2)sc1C | 1.8 | -35.3 | -6.7 | 65.1* | -0.7 | -2.0
Cc1cc(C(=O)N/N=C/c2cn[nH]c2-c2ccccc2)cs1 | -0.9 | 48.8 | -25.1 | 96.0* | 5.0 | 1.5
O=c1[nH]c2c(c(=O)[nH]1)CCCCCC2 | 0.5 | . | . | . | -5.8 | .
CCOC(=O)C1CCN(C(=O)Cn2nc(C)n3c(cc4cc(C)ccc43)c2=O)CC1 | -2.6 | 30.0 | -7.7 | 3.8 | 6.3 | -0.3
COc1ccc(C(=O)COC(=O)/C=C/c2ccc(S(=O)(=O)Nc3cccc(S(N)(=O)=O)c3)cc2)cc1 | 11.1* | 39.6 | -6.2 | 1.6 | -11.8 | 0.0
CC1=C(C)CC2C(C1)C(=O)c1ccc(Br)cc1S2(=O)=O (stereo not given) | 1.4 | . | -13.3 | -3.7 | 3.9 | 0.0
COC(=O)c1ccc2nc(-c3cccc(Cl)c3)c(Cc3ccsc3)n2c1 | . | . | . | . | -4.0 | .
O=C(Nc1csc([N+](=O)[O-])c1)Nc1ccccc1Cl | 39.1* | -53.3 | 7.9 | 1.2 | -13.5 | 2.5
COc1cc([N+](=O)[O-])cc(/C=N/NC(=O)c2ccc(C)nc2)c1O | -4.7 | 8.3 | -19.7 | 1.6 | 62.4* | -0.4
COc1cc(/C=C(\C#N)c2nc3ccccc3o2)ccc1O | 15.5* | 62.8 | -21.9 | 15.4 | -4.5 | -2.1
COc1ccc(OC)c(S(=O)(=O)NCc2cc(-c3ccccc3)no2)c1 | -3.0 | 18.0 | -17.7 | 51.4* | -3.5 | 2.3
COc1ccc(-c2oc3ccc(N4CCOCC4)cc3c2/C=C/c2ccc(OC)c(OC)c2)cc1 | -1.6 | 10.9 | 76.9 | 33.3 | -0.2 | 0.5
COCCn1c(SCC(=O)Nc2ccc(C(N)=O)cc2)nc2c([nH]c3ccccc32)c1=O | -8.3 | 13.1 | 15.1 | 51.8* | -0.8 | -0.1
O=C(NC1CCCc2ccccc21)c1cccc(F)c1 (stereo not given) | -0.7 | . | . | . | 9.6 | .
Cn1cc(S(=O)(=O)Nc2ccc(F)c(Cl)c2)c(=O)n(C)c1=O | 1.1 | 10.6 | 6.4 | 0.8 | 4.5 | 0.8
CCOC(=O)c1ccc(Oc2cn[nH]c2-c2ccc(O)cc2O)cc1 | 28.6* | 64.2 | -0.7 | 1.2 | -14.0 | 6.9
COc1ccc(S(=O)(=O)Nc2cccc(S(=O)(=O)N3CCCCCC3)c2)cc1 | -6.3 | 6.1 | -7.2 | -1.1 | 1.3 | .
